By viability is commonly meant a read-out of living cells in per cent, often relative to untreated cells.

Inconclusive results are not listed. Values without a mark were called inactive. The source made the active and inactive calls. Calls come from the whole dose curve; as a rule, active = well fitted cell-killing curve with a large enough effect; inconclusive = small, poorly fitted or top-dose-only effect, or effect the other way; inactive = no such curve, though single readings can be large or run the other way.
Potency is the fitted concentration of half-maximal effect.

This assay can be described thus: Quantitative High-Throughput drug screen in 47 multiple myeloma cell lines against the NCATS MIPE library collection: SKMM1_PLB cell viability assay (AID 1919863). For viability: series mostly up to about 46 µM. Note: nearly all actives have a fitted effect of over 35% in size. Conditions: SKMM1 myeloma viability, CellTiter-Glo ATP, 48 h; viability: hits give low values. An excerpt: PI: Beverly A. Mock Ph.D.
Laboratory of Cancer Biology and Genetics,
Center for Cancer Research, National Cancer Institute,
National Institute of Health, Bethesda, Maryland
Drug resistance and disease progression are common in multiple myeloma (MM) patients, underscoring the need for new therapeutic combinations. […] We hypothesized that effective combinations would reduce MYC expression and enhance p16 activity. […] These preclinical data identify potentially useful drug combinations for evaluation in drug-resistant MM and reveal potential mechanisms of combined drug sensitivity.
Described herein is the primary MIPE qHTS used to cherrypick compounds. Validated compounds were then further tested for potential synergistic activiy.
[1] Peat TJ, Gaikwad SM, Dubois W, Gyabaah-Kessie N, Zhang S, Gorjifard S, Phyo Z, Andres M, Hughitt VK, Simpson RM, Miller MA, Girvin AT, Taylor A, Williams D, D'Antonio N, Zhang Y, Rajagopalan A, Flietner E, Wilson K, Zhang X, Shinn P, Klumpp-Thomas C, McKnight C, Itkin Z, Chen L, Kazandijian D, Zhang J, Michalowski AM, Simmons JK, Keats J, Thomas CJ, Mock BA. Drug combinations identified by high-throughput screening promote cell cycle transition and upregulate Smad pathways in myeloma. Cancer Lett. 2023 Aug 1;568:216284. doi: 10.1016/j.canlet.2023.216284. Epub 2023 Jun 24. PMID: 37356470; PMCID: PMC10408729.
SEQUENCE No. (e.g., 1, 2, 3, etc.); […] (e.g., Cells, Incubation, Reagent, etc.); VALUE and DESCRIPTION.
1; Cells; 5 uL; white, solid bottom 1536-well Greiner assay plate.
2; Compounds; 23 nL; Kalypsis pin tool (Wako USA) equipped with a 1536-well pin head to transfer to the assay plates.
3; Incubation; 48 hours; 37C incubation.
4; Reagent;5uL; CellTiter Glo (Promega).
5; Detector; 425V; Luminescence; Viewlux PerkinElmer.
NOTES (numbers refer to Sequence numbers above)
1. The cell-based screening methods employed in this study were like those previously published. Briefly, the corresponding myeloma cell lines were screened in 1,536-well plates with 500 cells, 5-uL per well for inhibition of cell viability (assessed by measuring ATP levels with CellTiterGlo).
2. NCATS MIPE 4.0 library of approved and investigational drugs were added using the Kalypsis pin tool. Wells treated with DMSO only for 100% viability and media only for 0% viability were used as controls.
3. The assay plates were covered and incubated for 48 hours in a 37C, 5% CO2 incubator with controlled humidity.
4. After 48 hours, CellTilter-GloTM luminescent substrate mix (Promega) reagent was added to the assay plate and plates we incubated for 5 min at room temperature.
5. Signal was measured as median relative luminescence units on a ViewLux (PerkinElmer) multiplate reader.
[1] Heske CM, Davis MI, Baumgart JT, Wilson K, Gormally MV, Chen L, Zhang X, Ceribelli M, Duveau DY, Guha R, Ferrer M, Arnaldez FI, Ji J, Tran HL, Zhang Y, Mendoza A, Helman LJ, Thomas CJ. Matrix Screen Identifies Synergistic Combination of PARP Inhibitors and Nicotinamide Phosphoribosyltransferase (NAMPT) Inhibitors in Ewing Sarcoma. Clin Cancer Res. 2017 Dec 1;23(23):7301-7311. doi: 10.1158/1078-0432.CCR-17-1121. Epub 2017 Sep 12. PMID: 28899971; PMCID: PMC6636827.
On the technique in general: Cellular ATP, detected with luciferase, serves as a proxy for viable cell number.
`O=C1C=CC[C@@H]2[C@H]3CCCN4CCC[C@@H](CN12)[C@@H]34`: the viability is 117%. Regarding `Cc1ccccc1-n1c(Cn2ncc3c(N)ncnc32)nc2cccc(C)c2c1=O`, the Potency was 5.26 µM (active). As for `CCN1CCN(C(=O)Cc2ccc(Nc3ncc(F)c(Nc4ccc(C(=O)Nc5ccccc5Cl)cc4)n3)cc2)CC1`, the Potency was 9.35 µM (active).

Turning to `CC=C(C)C(=O)N[C@@H](c1ccccc1)[C@@H](O)C(=O)O[C@H]1C[C@@]2(O)[C@@H](OC(=O)c3ccccc3)[C@@H]3[C@]4(OC(C)=O)CO[C@@H]4C[C@H](O)[C@@]3(C)C(=O)[C@H](OC(C)=O)C(=C1C)C2(C)C`, the viability is 60.8%. Take `O=C(NCC1CCOCC1)c1cnc(Nc2ccc(Cl)cc2Cl)nc1C(F)(F)F`: the viability was 104%. For the molecule `CC[C@@]1(O)C(=O)OCc2c1cc1n(c2=O)Cc2cc3ccccc3nc2-1`, the Potency was 0.235 µM (active). Regarding `Cc1[nH]nc2ccc(-c3cncc(OC[C@@H](N)Cc4c[nH]c5ccccc45)c3)cc12`, the Potency was 5.9 µM (active).

Turning to `CC(=Cc1csc(C)n1)[C@@H]1C[C@H]2O[C@]2(C)CCC[C@H](C)[C@@H](O)[C@@H](C)C(=O)C(C)(C)[C@@H](O)CC(=O)O1`, the viability is 69.9%. On to `Cc1c(N)nc([C@H](CC(N)=O)NC[C@@H](N)C(N)=O)nc1C(=O)N[C@H](C(=O)N[C@@H](C)[C@H](O)[C@@H](C)C(=O)N[C@@H](C(=O)NCCc1nc(-c2nc(C(=O)NCCC[S+](C)C)cs2)cs1)[C@@H](C)O)C(O[C@H]1O[C@H](CO)[C@H](O)[C@@H](O)[C@@H]1O[C@H]1O[C@H](CO)[C@@H](O)[C@H](OC(N)=O)[C@H]1O)c1cnc[nH]1` (stereo not given in full), for which the viability was 89.3%. The same measure, in the same setting: next, `O=C(Oc1ccc([N+](=O)[O-])cc1)N1CCN(Cc2cccc(Oc3ccccc3)c2)CC1`: 117%; `C[C@@H]1CC[C@H]2[C@@H](C)C(=O)O[C@@H]3O[C@@]4(C)CC[C@H]1[C@]32OO4`: 103%. For the molecule `Cc1ccccc1-n1c(Cn2cnc3c(N)ncnc32)nc2cccc(C)c2c1=O`, the Potency is 0.526 µM (active). Take `CN1[C@H]2CC(O)C[C@H]1[C@H]1O[C@H]12` (stereo not given in full): the Potency was 23.5 µM (active). On the same count and under the same terms, under `N#C[C@H](O[C@@H]1O[C@H](CO[C@@H]2O[C@H](CO)[C@H](O)[C@H](O)[C@H]2O)[C@H](O)[C@H](O)[C@H]1O)c1ccccc1` stands 20.9 µM (active); under `CC(=O)O[C@@]12CO[C@H]1C[C@H](O)[C@@]1(C)C(=O)[C@H](O)C3=C(C)[C@@H](O)C[C@@](O)([C@@H](OC(=O)c4ccccc4)[C@@H]21)C3(C)C`, 4.18 µM (active); under `O=C(Nc1ccncc1)C(=O)c1cn(Cc2ccc(Cl)cc2)c2ccccc12`, 0.418 µM (active). On the same count and under the same terms, next, `C=C[C@@H]1CN2CCC1C[C@@H]2[C@@H](O)c1ccnc2ccccc12` (stereo not given in full): 23.5 µM (active); `c1ccc(CCCN2CCN(CCOC(c3ccccc3)c3ccccc3)CC2)cc1`: 20.9 µM (active). `C[C@]12CC[C@H]3[C@@H](CCC4=CC(=O)CC[C@@]43C)[C@H]1CC[C@H]2O`: the viability is 133%. Regarding `Cc1nc(-c2ccc(-c3ccc(C(=O)N4CCc5cc6c(cc54)C4(CCN(C)CC4)CO6)cc3)c(C)c2)no1`, the viability was 124%.

Take `CCN(CC)C(=O)c1ccc(C2=CC3(CCNCC3)Oc3cccc(O)c32)cc1`: the viability was 112%. Take `C[C@@]12OC(=O)[C@]1([C@@H](O)[C@@H]1C=CCCC1)NC(=O)[C@H]2CCCl`: the Potency was 0.105 µM (active). Same read-out and setting: next, `CC(C)(O)C=CC(=O)[C@](C)(O)[C@H]1[C@H](O)C[C@]2(C)[C@@H]3CC=C4[C@@H](C=C(O)C(=O)C4(C)C)[C@]3(C)C(=O)C[C@@]12C`: 2.64 µM (active); `COc1ccc2c(c[n+](C)c3c4cc5c(cc4ccc23)OCO5)c1OC`: 5.9 µM (active); `CN(C)[C@@H]1C(=O)C(C(N)=O)=C(O)[C@@]2(O)C(=O)C3=C(O)c4c(O)cccc4[C@@](C)(O)[C@H]3[C@H](O)[C@@H]12`: 14.8 µM (active). As for `COC1=C[C@@H]2[C@@H]3Cc4ccc(OC)c(O)c4[C@]2(CCN3C)CC1=O`, the viability was 132%. In the case of `c1cc2c(cc1[C@H]1OC[C@H]3[C@H]1CO[C@H]3c1ccc3c(c1)OCO3)OCO2`, the viability is 134%. For `COc1cc2cc(c1Cl)N(C)C(=O)C[C@H](OC(=O)C(C)C)[C@]1(C)O[C@H]1[C@H](C)[C@@H]1C[C@@](O)(NC(=O)O1)[C@H](OC)C=CC=C(C)C2`, the viability was 50.1%. As to `CC(=CCCC1=CCC(C2=CC(=O)OC2O)OC1O)CCC1=C(C)CCCC1(C)C` (stereo not given), the viability is 104%. With `CCNC(=O)C[C@@H]1N=C(c2ccc(Cl)cc2)c2cc(OC)ccc2-n2c(C)nnc21`, the Potency was 0.469 µM (active). For the molecule `CN[C@@H]1Cc2cccc3[nH]c(=O)n(c23)C1`, the viability was 93.2%. As for `CC=C(C)C(=O)O[C@H]1C(C)=C2[C@@H]3OC(=O)[C@@](C)(O)[C@@]3(O)[C@@H](OC(=O)CCC)C[C@](C)(OC(C)=O)[C@@H]2[C@@H]1OC(=O)CCCCCCC`, the Potency is 0.105 µM (active). `C=CCON=C(C[C@H]1O[C@@H]2O[C@]3(C)CC[C@@H]4[C@H](C)CC[C@@H]([C@H]1C)[C@@]24OO3)[C@H]1O[C@@H]2O[C@]3(C)CC[C@H]4[C@H](C)CC[C@@H]([C@@H]1C)[C@@]24OO3`: the Potency was 0.264 µM (active). Consider `COc1cc([C@@H]2c3cc4c(cc3[C@@H](O)C3COC(=O)C32)OCO4)cc(OC)c1O` (stereo not given in full), for which the Potency was 0.0166 µM (active). Same read-out and setting: under `C[C@@H]1O[C@@H](O[C@@H]2C=C3CC[C@@H]4[C@@H](CC[C@]5(C)[C@H](c6ccc(=O)oc6)CC[C@@]45O)[C@@]3(C)CC2)[C@H](O)[C@H](O)[C@H]1O` stands 0.0235 µM (active). Regarding `C#C[C@]1(O)C=C[C@@H]2[C@@H]3CCC4=CC(=O)CC[C@@H]4[C@H]3CC[C@@]21CC`, the viability was 126%. On to `Cc1c(C(=O)c2cccc3ccccc23)c2cccc3c2n1[C@H](CN1CCOCC1)CO3`, for which the Potency was 23.5 µM (active). On to `O=C(Oc1ccc([N+](=O)[O-])cc1)N1CCC(C(O)(c2ccc3c(c2)OCO3)c2ccc3c(c2)OCO3)CC1`, for which the viability was 123%. The same measure, in the same setting: under `CCOC(=O)Nc1ccc(NCc2ccc(F)cc2)cc1N` stands 119%.

`O=c1[nH]c2ccc(Cl)cc2c(N[C@@H]2CN3CCC2CC3)c1-c1nc2ccccc2[nH]1`: the Potency was 4.69 µM (active).

The values are drawn from PubChem BioAssay (NCATS).
